Test results reported in PubChem BioAssay (NCI).
About 79,000 compounds went through this panel and 15% of them were active in at least one assay; those are over-represented in the sample as a whole. Rule as the data show it: active = growth inhibition above about 70%; inactive = the rest.

Tests used:
[1] = NCI Yeast Anticancer Drug Screen. Data for the rad50 strain (AID 155);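 also: 0% = growth of vehicle-only cultures of the same strain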; details: S. cerevisiae rad50 strain growth inhibition; at 50.0 µM; hits give high values
Outline: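 Vehicle-treated cultures provide the reference for the growth inhibition reported for compound-exposed, repair-deficient yeast.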

[2] = NCI Yeast Anticancer Drug Screen. Data for the mec2-1 strain (AID 157); details: S. cerevisiae mec2-1 strain, at 50.0 µM, hits give high values
Outline: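 Using mec2-1 yeast: add compound, measure growth, express inhibition versus vehicle-treated cultures.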

[3] = NCI Yeast Anticancer Drug Screen. Data for the sgs1 mgt1 strain (AID 161);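 also: 0% = growth of cultures given vehicle only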; details: S. cerevisiae sgs1 mgt1 strain, at 50.0 µM, hits give high values
Outline: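 Compounds are added to genetically altered yeast, and growth is compared with cultures given vehicle alone to give percent inhibition.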

[4] = NCI Yeast Anticancer Drug Screen. Data for the cln2 rad14 strain (AID 165);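 also: 0% = growth equal to vehicle treated cultures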; details: S. cerevisiae cln2 rad14 strain, at 50.0 µM, hits give high values
Outline: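 Yeast strain cln2 rad14, bearing defects in cell cycle control and DNA repair, serves as the test system; values reflect growth inhibition compared with vehicle.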

[5] = NCI Yeast Anticancer Drug Screen. Data for the bub3 strain (AID 167); details: S. cerevisiae bub3 mutant strain, at 50.0 µM, hits give high values
Outline: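 Mutant yeast screening strain plus compound; vehicle-treated cultures serve as the 0% inhibition reference.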

[6] = NCI Yeast Anticancer Drug Screen. Data for the mlh1 rad18 strain (AID 175); details: S. cerevisiae mlh1 rad18 strain growth inhibition; at 50.0 µM; hits give high values
Outline: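 Steps: expose repair-defective yeast to compound; measure growth; express inhibition against vehicle-treated controls.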

Measured: growth inhibition

COC(=O)C1=CO[C@@H](C)[C@@H]2CN3CCc4c([nH]c5ccc(OC)cc45)[C@@H]3C[C@H]12
inactive: [1] 8.9% | [2] -19.9% | [3] -24.9% | [4] -18.6% | [5] -2.9% | [6] -16.4%

Nc1ccc2c(c1)Oc1c(F)c(F)cc3c(=O)c(C(=O)O)cn-2c13
inactive: [1] 6.9% | [2] 11.2% | [3] 7.7% | [4] 16.1% | [5] 0% | [6] 48.1%

O=C1c2ccccc2C(=O)N1CNc1cccc(Cl)c1
inactive: [1] 6.45% | [2] 13.2% | [3] 9.45% | [4] 10.1% | [5] 4.6% | [6] 22.4%

C/C(=N/OCCC(=O)O)C1CC1
inactive: [1] -2.85% | [2] -1.65% | [3] -1.35% | [4] 11.8% | [5] 7.9% | [6] -17.6%

C/C(=N\N=P(c1ccccc1)(c1ccccc1)c1ccccc1)C(C)(C)C
inactive: [1] 8.35% | [2] 10.2% | [3] 1.75% | [4] 11.9% | [5] 4.5% | [6] 31.7%

C=CCC12CC(C)OC1=Nc1ccccc1NC2=O (stereo unspecified)
inactive: [1] -0.95% | [2] -1.85% | [3] -18.2% | [4] 21.1% | [5] 7.2% | [6] -9.8%

CC(C)C1CCC(C)(C=O)C1 (stereo unspecified)
inactive: [1] -19.7% | [2] -0.5% | [3] -14.3% | [4] -7.85% | [5] -5.75% | [6] -26.9%

CCOC(=O)Oc1ccc(Cl)cc1Cl
inactive: [1] 3.2% | [2] 14.1% | [3] 2.55% | [4] 5.2% | [5] -4.4% | [6] -3.8%

O=c1oc2c(-c3c(O)c(=O)oc4ccccc34)cc(O)cc2s1
inactive: [1] 10.3% | [2] 14.6% | [3] 22.9% | [4] 17.1% | [5] 10% | [6] 36%

CCOC1(OCC)CCC2(CC1)c1ccccc1-c1ccccc12
inactive: [1] 9.5% | [2] 15.8% | [3] 2.95% | [4] 1.15% | [5] -7.45% | [6] 14.8%

Oc1cc(O)c(Cl)cc1Cl
inactive: [1] 15.4% | [2] -4.25% | [3] -22.8% | [4] -2.95% | [5] -12.3% | [6] 23.3%

COC(=O)C1=CC2C(C1)C1CC2C(OC(C)=O)C1N(C)C (stereo unspecified)
inactive: [1] 15.8% | [2] 6% | [3] -0.55% | [4] -31.8% | [5] 6.35% | [6] 17.4%

O=C(OCc1ccccc1CN1CCCC1)c1cccc(Cl)c1
inactive: [1] 2.8% | [2] -3.75% | [3] -8.1% | [4] -7.2% | [5] 8.35% | [6] 2.65%

Cc1cc(=O)n2c(c1)[nH]c1ccccc12
inactive: [1] 3.25% | [2] 0.3% | [3] -5.55% | [4] -0.95% | [5] 1.75% | [6] 1.65%

O/N=C/c1cc2c(cc1Br)OCO2
inactive: [1] -4.2% | [2] -9.9% | [3] -18.9% | [4] -9.75% | [5] -16.9% | [6] -17.6%

Cc1ccc(NC(=O)C(c2ccccc2)c2ccccc2)cc1
inactive: [1] 0.15% | [2] 19.4% | [3] 3.8% | [4] -2.55% | [5] 20.2% | [6] 6.75%

COC1CCCCC(=NNC(N)=O)CCCC1 (stereo unspecified)
inactive: [1] -0.2% | [2] -2.65% | [3] -13.2% | [4] -44.6% | [5] -7.15% | [6] -1.15%

CCCCCCCCCCCCOC(=O)CSC#N
inactive: [1] -5.65% | [2] -38% | [3] -31.9% | [4] -67.5% | [5] -39.6% | [6] -14.1%

CC(=O)c1cc2c(cc1C(C)C)C(C)(C)C(C)CC2(C)C (stereo unspecified)
inactive: [1] -19.6% | [2] -19.2% | [3] 13.8% | [4] 29.4% | [5] -41.9% | [6] 17.4%

NC1=NS(=O)(=O)Nc2nc(-c3ccc(Cl)cc3)c(-c3ccc(Cl)cc3)nc21
inactive: [1] -16.6% | [2] -17.2% | [3] -25% | [4] 3.45% | [5] -22% | [6] -24.8%

CNCCC1CCCCCC1
inactive: [1] 1.8% | [2] 5.45% | [3] -1.15% | [4] -13.5% | [5] 10.9% | [6] -2.8%

O=c1cc(O)n2ncnc2[nH]1
inactive: [1] -4.3% | [2] -23.6% | [3] -21.8% | [4] 3.05% | [5] -12.6% | [6] 9%

O=C(NC(O)(C(F)(F)F)C(F)(F)F)c1ccccc1
inactive: [1] -5.35% | [2] 6.85% | [3] 10.7% | [4] 0.9% | [5] -7.05% | [6] -6.95%

CC(=O)Nc1ccc(F)c(F)c1
inactive: [1] 17.8% | [2] -16.7% | [3] 3.2% | [4] -3.95% | [5] -3.35% | [6] 30.8%

COc1cc(C2SCC(=O)N2c2ccc(-n3c(-c4ccccc4)nc4ccccc4c3=O)cc2)cc(OC)c1OC (stereo unspecified)
inactive: [1] -17.3% | [2] -8.85% | [3] -4.4% | [4] -7.8% | [5] 8.05% | [6] 4.5%

Cc1[nH]c2ccccc2c1CC1CC(=O)OC1=O (stereo unspecified)
inactive: [1] -8.35% | [2] -18.6% | [3] 12.5% | [4] 6.3% | [5] -9.15% | [6] -7.15%

COC(=O)c1ccccc1O
inactive: [1] -3.4% | [2] 2.25% | [3] -7.9% | [4] -39.4% | [5] 1.25% | [6] -19.5%

CC(=O)C1(C)SC(N(c2ccccc2)c2ccccc2)=NC1=O (stereo unspecified)
inactive: [1] -1.2% | [2] -4.4% | [3] -4.05% | [4] 2.4% | [5] 9.05% | [6] -0.6%

COC(=O)c1nc(N)[nH]c(=O)c1CCCCCc1c(C(=O)OC)nc(N)[nH]c1=O
inactive: [1] -4.8% | [2] -0.15% | [3] -9.2% | [4] 6.5% | [5] -0.3% | [6] -17.6%

CCOC(=O)C1=C(C(=O)c2ccc(C)cc2)C(c2c(Cl)cccc2Cl)C(C(=O)c2ccc(C)cc2)=C(C(=O)OCC)N1
inactive: [1] 18.4% | [2] 21.1% | [3] 37.8% | [4] 44.5% | [5] 54.9% | [6] 38%

O=C(N/N=C\c1ccc(Cl)cc1)Nc1ccc2ccccc2c1
inactive: [1] 2.9% | [2] 11.1% | [3] 4.35% | [4] 12.9% | [5] 20% | [6] 29.1%

Clc1ccc(N=C(Oc2ccc(Cl)cc2)c2ccccc2)cc1
inactive: [1] 4.95% | [2] 7.35% | [3] -4.85% | [4] -12.4% | [5] 0.25% | [6] 3.6%

CCCCCCCCCC[CH2][Sn]([CH2]CCCCCCCCCC)([CH2]CCCCCCCCCC)[CH2]CCCCCCCCCC
inactive: [1] 5.8% | [2] 7.8% | [3] -3.4% | [4] -16.3% | [5] -1.25% | [6] 23.7%

CC(CC[C@@]1(C)C(=O)CCC2O[C@]21C)[C@H]1C[C@@H](c2ccoc2)OC1=O (stereo partly specified)
inactive: [1] 9.05% | [2] -31.8% | [3] -5.4% | [4] -15.8% | [5] -4.8% | [6] -70.9%

CC(C)(C)c1cc(C2OC(N)=C(O)C2=O)cc(C(C)(C)C)c1O (stereo unspecified)
inactive: [1] 13.4% | [2] 11.1% | [3] 24.7% | [4] 13.8% | [5] 5.4% | [6] 32.2%

N#Cc1ccccc1-c1ccccc1/C=C/C(=O)O
inactive: [1] -20.4% | [2] -5.9% | [3] -9.5% | [4] 11.8% | [5] -8% | [6] 12.4%

Cc1ccc(SCc2ccc(Cl)cc2)nn1
inactive: [1] 4.05% | [2] 0.3% | [3] -1.65% | [4] -13.8% | [5] 26.8% | [6] -5%

O=C(N/N=C/c1ccc(O)cc1)C1CCCO1 (stereo unspecified)
inactive: [1] 2.9% | [2] 26.5% | [3] -1.35% | [4] -64.2% | [5] 2.95% | [6] -9.45%

CCCCCCCCCCCC(=O)NC(=S)Nc1cc(OC)ccc1OC
inactive: [1] -17.9% | [2] -7.25% | [3] -2.9% | [4] -47.3% | [5] -3.85% | [6] -0.95%

N#CC(CC(=O)NN)C(=O)NN (stereo unspecified)
inactive: [1] -20.4% | [2] -8.9% | [3] -21% | [4] -12.4% | [5] -38.7% | [6] -22.5%

NNC(=O)CNc1cccc(Br)c1
inactive: [1] -16.1% | [2] -24.6% | [3] -6.1% | [4] 16.9% | [5] -32.4% | [6] -11.4%
